# Results published in the supplement of paper PMC11741263, “Chemoproteomic Profiling of C. albicans for Characterization of Anti-fungal Kinase Inhibitors” (bioRxiv, 2025).
# Compound: Cc1[nH]nc2ccc(-c3cc(OC[C@@H](N)Cc4ccccc4)cnc3-c3ccoc3)cc12
# Assay: MIB bead binding, log2 fold change vs DMSO (log2 ratio); higher = less competition (weaker engagement)
# Sequence of UniProt Q92207 (Q92207 whole entry): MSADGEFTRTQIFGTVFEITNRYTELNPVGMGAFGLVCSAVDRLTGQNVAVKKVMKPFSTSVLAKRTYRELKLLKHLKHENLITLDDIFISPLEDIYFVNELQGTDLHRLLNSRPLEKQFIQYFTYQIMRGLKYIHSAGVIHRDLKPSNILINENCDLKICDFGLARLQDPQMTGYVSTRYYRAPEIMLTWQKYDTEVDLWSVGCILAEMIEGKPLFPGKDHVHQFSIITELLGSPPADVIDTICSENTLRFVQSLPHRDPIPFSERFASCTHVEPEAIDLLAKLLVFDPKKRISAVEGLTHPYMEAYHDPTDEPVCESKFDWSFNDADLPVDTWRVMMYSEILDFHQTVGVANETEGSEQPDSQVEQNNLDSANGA
# Sequence of UniProt O75460 (O75460 whole entry, looked up): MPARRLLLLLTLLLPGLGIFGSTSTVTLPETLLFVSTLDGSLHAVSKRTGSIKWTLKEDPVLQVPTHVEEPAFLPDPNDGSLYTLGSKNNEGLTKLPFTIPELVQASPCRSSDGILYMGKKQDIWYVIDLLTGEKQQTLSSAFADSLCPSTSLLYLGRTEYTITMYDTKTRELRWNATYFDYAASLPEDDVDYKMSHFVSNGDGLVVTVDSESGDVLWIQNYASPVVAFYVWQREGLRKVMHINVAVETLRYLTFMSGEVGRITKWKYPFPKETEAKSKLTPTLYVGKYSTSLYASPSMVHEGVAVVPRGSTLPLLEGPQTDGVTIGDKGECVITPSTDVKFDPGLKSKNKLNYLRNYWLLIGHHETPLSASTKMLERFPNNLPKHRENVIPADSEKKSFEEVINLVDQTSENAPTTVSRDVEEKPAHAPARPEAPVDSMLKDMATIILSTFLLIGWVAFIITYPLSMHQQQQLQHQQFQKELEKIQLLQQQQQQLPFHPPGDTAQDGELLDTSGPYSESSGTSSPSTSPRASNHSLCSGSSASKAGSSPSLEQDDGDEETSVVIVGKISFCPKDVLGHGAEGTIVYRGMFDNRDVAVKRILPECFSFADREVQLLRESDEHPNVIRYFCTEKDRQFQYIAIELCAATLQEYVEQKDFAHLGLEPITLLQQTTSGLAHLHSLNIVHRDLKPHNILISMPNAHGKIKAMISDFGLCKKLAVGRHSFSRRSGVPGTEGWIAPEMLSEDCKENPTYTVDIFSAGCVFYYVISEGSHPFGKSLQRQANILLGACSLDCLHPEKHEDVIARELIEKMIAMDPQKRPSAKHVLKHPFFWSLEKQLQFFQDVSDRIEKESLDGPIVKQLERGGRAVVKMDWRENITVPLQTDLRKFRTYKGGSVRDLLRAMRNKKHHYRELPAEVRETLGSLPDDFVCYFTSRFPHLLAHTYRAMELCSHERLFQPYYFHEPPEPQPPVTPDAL
# Sequence of UniProt Q9BVS4 (Q9BVS4 whole entry, looked up): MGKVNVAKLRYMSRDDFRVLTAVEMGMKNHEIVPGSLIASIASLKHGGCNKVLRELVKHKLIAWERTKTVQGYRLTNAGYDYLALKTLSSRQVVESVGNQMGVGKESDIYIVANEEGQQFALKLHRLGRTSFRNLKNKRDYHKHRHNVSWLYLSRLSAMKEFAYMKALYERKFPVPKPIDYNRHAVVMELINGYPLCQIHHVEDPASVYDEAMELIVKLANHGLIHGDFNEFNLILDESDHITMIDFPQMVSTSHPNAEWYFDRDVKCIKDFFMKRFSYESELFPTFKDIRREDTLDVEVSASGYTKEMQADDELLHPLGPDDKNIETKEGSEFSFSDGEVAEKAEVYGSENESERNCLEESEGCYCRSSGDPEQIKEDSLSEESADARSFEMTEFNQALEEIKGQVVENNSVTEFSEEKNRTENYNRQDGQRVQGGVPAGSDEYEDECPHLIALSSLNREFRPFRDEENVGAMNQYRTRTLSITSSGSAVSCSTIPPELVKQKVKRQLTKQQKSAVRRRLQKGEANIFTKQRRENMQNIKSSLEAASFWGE
# Sequence of UniProt Q5AHG6 (Q5AHG6 whole entry): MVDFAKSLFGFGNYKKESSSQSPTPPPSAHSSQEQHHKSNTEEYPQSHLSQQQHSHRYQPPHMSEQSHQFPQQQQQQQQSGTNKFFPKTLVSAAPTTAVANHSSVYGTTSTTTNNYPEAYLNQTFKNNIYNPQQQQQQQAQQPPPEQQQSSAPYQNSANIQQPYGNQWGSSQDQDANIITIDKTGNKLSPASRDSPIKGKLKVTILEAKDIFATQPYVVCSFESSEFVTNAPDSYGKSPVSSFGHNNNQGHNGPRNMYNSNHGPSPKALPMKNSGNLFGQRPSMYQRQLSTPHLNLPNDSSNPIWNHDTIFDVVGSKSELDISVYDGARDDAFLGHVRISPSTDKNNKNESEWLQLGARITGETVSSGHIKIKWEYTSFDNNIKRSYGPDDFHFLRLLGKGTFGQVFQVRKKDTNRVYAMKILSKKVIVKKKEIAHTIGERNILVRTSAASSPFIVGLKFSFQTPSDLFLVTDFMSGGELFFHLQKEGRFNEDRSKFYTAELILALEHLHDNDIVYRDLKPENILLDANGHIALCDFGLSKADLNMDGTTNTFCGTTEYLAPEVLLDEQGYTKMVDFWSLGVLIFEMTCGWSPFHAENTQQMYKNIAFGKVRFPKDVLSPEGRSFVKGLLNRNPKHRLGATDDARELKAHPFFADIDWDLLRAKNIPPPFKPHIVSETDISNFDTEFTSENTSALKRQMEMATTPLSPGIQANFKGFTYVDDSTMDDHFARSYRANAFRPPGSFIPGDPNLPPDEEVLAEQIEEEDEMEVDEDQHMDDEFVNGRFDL
# Sequence of UniProt Q9HGY5 (Q9HGY5 whole entry): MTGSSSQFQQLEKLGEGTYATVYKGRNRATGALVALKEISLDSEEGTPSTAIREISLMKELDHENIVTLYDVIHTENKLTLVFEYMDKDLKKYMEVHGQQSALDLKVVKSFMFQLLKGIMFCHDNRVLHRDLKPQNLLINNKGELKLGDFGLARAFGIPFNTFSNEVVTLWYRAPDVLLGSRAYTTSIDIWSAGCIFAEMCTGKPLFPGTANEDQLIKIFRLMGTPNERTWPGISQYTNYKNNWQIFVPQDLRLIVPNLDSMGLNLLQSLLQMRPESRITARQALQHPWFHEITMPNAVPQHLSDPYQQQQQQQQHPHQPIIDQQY
# Sequence of UniProt P50613 (P50613 whole entry, looked up): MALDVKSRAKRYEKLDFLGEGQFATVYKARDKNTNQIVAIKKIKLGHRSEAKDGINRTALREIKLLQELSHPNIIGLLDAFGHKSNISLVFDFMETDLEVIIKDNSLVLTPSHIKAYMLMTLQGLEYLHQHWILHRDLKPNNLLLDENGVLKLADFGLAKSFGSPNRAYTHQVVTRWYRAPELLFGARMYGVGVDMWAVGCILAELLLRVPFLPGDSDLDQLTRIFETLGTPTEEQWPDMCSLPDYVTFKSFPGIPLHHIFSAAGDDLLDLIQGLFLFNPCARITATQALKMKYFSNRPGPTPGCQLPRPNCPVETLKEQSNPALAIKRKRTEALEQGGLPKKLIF
# Sequence of UniProt Q5AP53 (Q5AP53 whole entry): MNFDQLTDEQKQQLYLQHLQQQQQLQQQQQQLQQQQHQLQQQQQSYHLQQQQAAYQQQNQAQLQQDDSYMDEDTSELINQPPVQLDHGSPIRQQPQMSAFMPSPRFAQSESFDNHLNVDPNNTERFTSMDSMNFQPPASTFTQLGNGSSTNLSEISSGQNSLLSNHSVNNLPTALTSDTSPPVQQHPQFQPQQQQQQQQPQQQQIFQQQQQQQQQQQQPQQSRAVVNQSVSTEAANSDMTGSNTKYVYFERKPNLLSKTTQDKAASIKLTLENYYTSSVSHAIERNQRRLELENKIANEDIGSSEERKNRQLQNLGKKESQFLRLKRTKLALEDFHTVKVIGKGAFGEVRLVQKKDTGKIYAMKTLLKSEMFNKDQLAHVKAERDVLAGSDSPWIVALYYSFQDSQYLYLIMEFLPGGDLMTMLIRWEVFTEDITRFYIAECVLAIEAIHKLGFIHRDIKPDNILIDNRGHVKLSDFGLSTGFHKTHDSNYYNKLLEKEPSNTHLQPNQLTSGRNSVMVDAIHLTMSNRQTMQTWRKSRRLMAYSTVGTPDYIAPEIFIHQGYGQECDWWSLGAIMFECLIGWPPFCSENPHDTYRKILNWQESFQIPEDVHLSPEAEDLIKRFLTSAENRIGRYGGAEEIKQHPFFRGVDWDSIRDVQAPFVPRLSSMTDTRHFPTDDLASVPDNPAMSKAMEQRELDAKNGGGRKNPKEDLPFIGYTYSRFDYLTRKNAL
# Sequence of UniProt P52497 (P52497 whole entry): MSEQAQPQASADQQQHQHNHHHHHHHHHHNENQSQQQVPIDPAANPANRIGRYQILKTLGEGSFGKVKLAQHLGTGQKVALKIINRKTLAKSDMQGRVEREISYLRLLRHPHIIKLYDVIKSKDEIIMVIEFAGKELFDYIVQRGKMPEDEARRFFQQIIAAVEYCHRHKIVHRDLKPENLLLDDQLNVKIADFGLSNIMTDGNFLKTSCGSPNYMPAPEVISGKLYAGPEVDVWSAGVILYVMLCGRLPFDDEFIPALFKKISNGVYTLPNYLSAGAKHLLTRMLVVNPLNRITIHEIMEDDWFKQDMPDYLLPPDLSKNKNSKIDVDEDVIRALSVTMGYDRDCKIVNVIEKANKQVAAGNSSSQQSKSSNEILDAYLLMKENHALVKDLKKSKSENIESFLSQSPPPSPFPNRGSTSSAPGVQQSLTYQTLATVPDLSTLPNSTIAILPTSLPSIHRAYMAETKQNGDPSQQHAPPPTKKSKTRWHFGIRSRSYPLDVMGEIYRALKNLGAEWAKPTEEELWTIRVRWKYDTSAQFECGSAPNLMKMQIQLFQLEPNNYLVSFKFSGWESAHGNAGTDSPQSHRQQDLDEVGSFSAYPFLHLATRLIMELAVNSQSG
target,measurement,setting,value
PKH3,MIB bead binding (log2),0.1 µM,-0.246
same,MIB bead binding (log2),1 µM,-0.128
same,MIB bead binding (log2),10 µM,-0.466
IRE1 (UniProt O75460),MIB bead binding (log2),0.1 µM,-0.11
same,MIB bead binding (log2),1 µM,0.0485
same,MIB bead binding (log2),10 µM,-0.0877
HRR25,MIB bead binding (log2),0.1 µM,-0.165
same,MIB bead binding (log2),1 µM,-0.114
same,MIB bead binding (log2),10 µM,-1.89
SNF1 (UniProt P52497),MIB bead binding (log2),0.1 µM,-0.272
same,MIB bead binding (log2),1 µM,-0.136
same,MIB bead binding (log2),10 µM,-1.78
RCK2,MIB bead binding (log2),0.1 µM,-0.0134
same,MIB bead binding (log2),1 µM,-0.109
same,MIB bead binding (log2),10 µM,-0.886
orf19.6492,MIB bead binding (log2),0.1 µM,-0.282
same,MIB bead binding (log2),1 µM,-0.0346
same,MIB bead binding (log2),10 µM,-3.3
TOR1,MIB bead binding (log2),0.1 µM,-0.226
same,MIB bead binding (log2),1 µM,0.207
same,MIB bead binding (log2),10 µM,-1.59
TPK2,MIB bead binding (log2),0.1 µM,-0.0872
same,MIB bead binding (log2),1 µM,0.0369
same,MIB bead binding (log2),10 µM,-2.41
RIM11,MIB bead binding (log2),0.1 µM,-0.208
same,MIB bead binding (log2),1 µM,-0.891
same,MIB bead binding (log2),10 µM,-3.89
YCK2,MIB bead binding (log2),0.1 µM,-0.488
same,MIB bead binding (log2),1 µM,-1.75
same,MIB bead binding (log2),10 µM,-3.65
CAK1 (UniProt P50613),MIB bead binding (log2),0.1 µM,-0.167
same,MIB bead binding (log2),1 µM,0.067
same,MIB bead binding (log2),10 µM,-2.18
SAK1,MIB bead binding (log2),0.1 µM,0.0968
same,MIB bead binding (log2),1 µM,-0.223
same,MIB bead binding (log2),10 µM,-0.482
KSP1,MIB bead binding (log2),0.1 µM,0.0498
same,MIB bead binding (log2),1 µM,-0.354
same,MIB bead binding (log2),10 µM,-0.384
KIN3,MIB bead binding (log2),0.1 µM,0.0483
same,MIB bead binding (log2),1 µM,0.0107
same,MIB bead binding (log2),10 µM,-0.586
MKC1,MIB bead binding (log2),0.1 µM,-0.00282
same,MIB bead binding (log2),1 µM,0.0129
same,MIB bead binding (log2),10 µM,-1.76
FPK1,MIB bead binding (log2),0.1 µM,0.0443
same,MIB bead binding (log2),1 µM,-0.0445
same,MIB bead binding (log2),10 µM,-0.41
PBS2,MIB bead binding (log2),0.1 µM,-0.000679
same,MIB bead binding (log2),1 µM,-0.0528
same,MIB bead binding (log2),10 µM,-0.766
CEK1,MIB bead binding (log2),0.1 µM,-0.256
same,MIB bead binding (log2),1 µM,-0.317
same,MIB bead binding (log2),10 µM,-1.74
RIO2 (UniProt Q9BVS4),MIB bead binding (log2),0.1 µM,-0.284
same,MIB bead binding (log2),1 µM,-0.263
same,MIB bead binding (log2),10 µM,-1.23
PHO85 (UniProt Q9HGY5),MIB bead binding (log2),0.1 µM,0.238
same,MIB bead binding (log2),1 µM,0.232
same,MIB bead binding (log2),10 µM,-0.87
CBK1 (UniProt Q5AP53),MIB bead binding (log2),0.1 µM,0.0978
same,MIB bead binding (log2),1 µM,-0.0808
same,MIB bead binding (log2),10 µM,-0.759
Yck22,MIB bead binding (log2),0.1 µM,-0.049
same,MIB bead binding (log2),1 µM,-0.35
same,MIB bead binding (log2),10 µM,-2.01
HOG1 (UniProt Q92207),MIB bead binding (log2),0.1 µM,0.146
same,MIB bead binding (log2),1 µM,0.244
same,MIB bead binding (log2),10 µM,-0.916
SCH9 (UniProt Q5AHG6),MIB bead binding (log2),0.1 µM,-0.2
same,MIB bead binding (log2),1 µM,-0.178
same,MIB bead binding (log2),10 µM,-1.05
NPR1 (UniProt P16066),MIB bead binding (log2),0.1 µM,0.0428
same,MIB bead binding (log2),1 µM,-0.0888
same,MIB bead binding (log2),10 µM,-0.75
SHA3,MIB bead binding (log2),0.1 µM,-0.155
same,MIB bead binding (log2),1 µM,-0.569
same,MIB bead binding (log2),10 µM,-1.8
